Bioassay records as filed in PubChem BioAssay.
This is a sample that favours compounds with a hit; in the whole collection about 1.3% have one here.
PME-1 primary: blocks human protein phosphatase methylesterase 1; recombinant PME-1, FP-Rh probe fluorescence polarization; inhibition, % at 5.9 µM; hit rate 0.53% among 320,000;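 active = inhibition above the campaign mean of all compounds plus 3 SD, cut at about 26% in these data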;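 note: competitive labeling of PME-1 active site by serine hydrolase directed probe; inhibitors block probe labeling so polarization falls and inhibition rises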
Target sequence (Q9Y570 whole entry, looked up): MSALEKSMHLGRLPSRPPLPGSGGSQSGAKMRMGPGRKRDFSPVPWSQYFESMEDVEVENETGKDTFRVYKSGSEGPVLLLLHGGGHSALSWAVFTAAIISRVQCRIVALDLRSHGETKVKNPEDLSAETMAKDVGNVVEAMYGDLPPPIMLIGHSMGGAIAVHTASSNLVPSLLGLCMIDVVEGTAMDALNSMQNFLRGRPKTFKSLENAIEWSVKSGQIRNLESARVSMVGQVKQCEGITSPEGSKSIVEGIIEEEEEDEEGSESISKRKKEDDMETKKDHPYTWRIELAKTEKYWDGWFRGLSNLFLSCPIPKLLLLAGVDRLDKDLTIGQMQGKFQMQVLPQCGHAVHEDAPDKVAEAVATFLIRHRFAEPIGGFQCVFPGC
LYPLA2 inh: counter-screen for PME1 inhibitors: inhibitors of human LYPLA2 | recombinant LYPLA2, FP-Rh probe fluorescence polarization | inhibition, % at 5.9 µM | hit rate 0.38% among 320,000;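 active = inhibition above the screen-wide mean plus 3 SD, limit set per campaign, cut at about 26% in these data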
Target sequence (O95372 whole entry, looked up): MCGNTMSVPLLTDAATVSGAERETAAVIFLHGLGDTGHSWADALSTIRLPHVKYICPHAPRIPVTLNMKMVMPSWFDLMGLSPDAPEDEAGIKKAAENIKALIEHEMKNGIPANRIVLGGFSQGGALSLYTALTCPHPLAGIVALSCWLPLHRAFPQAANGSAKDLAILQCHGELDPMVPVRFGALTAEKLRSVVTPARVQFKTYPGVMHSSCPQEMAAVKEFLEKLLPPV
LYPLA1 inh: LYPLA1 (human) inhibition in PME1 counter-screen. inhibition, % at 5.9 µM. hit rate 0.16% among 320,000. O75608. recombinant LYPLA1, FP-Rh probe fluorescence polarization;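 active = inhibition above the mean of all tested compounds plus 3 SD, set per campaign, cut at about 14% in these data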;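 note: inhibitors block serine hydrolase probe labeling of LYPLA1 so polarization falls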
Fam108B counter: Fam108B inhibition, counter-screen for RBBP9 inhibitors | recombinant Fam108B, FP-Rh probe fluorescence polarization | hit rate 0.33% among 300,000 | inhibition, % at 9.51 µM | AID 1947;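 active = inhibition above the screen mean inhibition plus 3 SD, computed separately per campaign, cut at about 18% in these data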;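 note: inhibitors lower polarization as less probe binds the enzyme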
PREPL inh: inhibits the human prolyl oligopeptidase-like enzyme; recombinant PREPL, fluorescence polarization activity-based probe; inhibition, % at 5.96 µM; Q4J6C6; hit rate 0.68% among 320,000
PREPL inh cf: confirmation of human PREPL enzyme inhibitors | hit rate 67% among 2,000 | AID 2803 | shares compounds with PREPL inh | recombinant PREPL, fluorescence polarization activity probe | inhibition, % at 5.96 µM
Hits are given with their value; – = inactive; · = no result given. Cut-off read from the data, not from the text of the source, unless noted: active = inhibition above about 43%; inactive = the rest.

SMILES	PME-1 primary	LYPLA2 inh	LYPLA1 inh	Fam108B counter	PREPL inh	PREPL inh cf
COc1cc(/C=C(\C#N)c2ccccn2)ccc1OCc1ccccc1Cl	–	–	–	–	47.1	–
C[C@H](CO)N1C[C@H](C)[C@@H](CN(C)C(=O)Nc2ccc(C(F)(F)F)cc2)Oc2ccc(NS(=O)(=O)c3ccc(F)cc3)cc2C1=O	·	·	·	·	46.2	–
C#CCOCCOCCOCCNc1nc(N2CCN(C(=O)CCCCCCCCCCNC(=O)Cn3cc(CCCCCN)nn3)CC2)nc(N2CCN(C(=O)CCCCCCCCCCNC(=O)[C@H]([C@@H](C)CC)n3cc(CCCCN=C(N)N)nn3)CC2)n1	–	–	–	–	68	62
Cc1ccc(CNC(=O)CN(C(=O)N2CCN(C)CC2)S(=O)(=O)c2ccc(C)cc2)cc1	–	–	–	–	–	·
Cc1ccc(C(=O)Oc2cc(C)n(C)c(=O)c2)cc1	–	–	–	–	47	–
O=[N+]([O-])c1ccc(Sc2ccccn2)nc1	–	–	–	–	–	·
Cc1ccc(Cn2ncc(Cl)c(Cl)c2=O)cc1	–	–	–	–	–	·
COc1ccc2c(c1)CC1c3c(cc4c(c3-2)OCO4)CC[N+]1(C)[O-] (stereo not drawn)	–	–	–	–	55	–
CCc1cc(/C(Cc2ccccn2)=N\O)c(O)cc1O	–	–	–	–	–	·
CC1Sc2ccc(S(=O)(=O)N3CCC(C(=O)Nc4ccc(Cl)cc4)CC3)cc2NC1=O (stereo not drawn)	–	–	–	–	–	·
O=C(NCC1CCCO1)/C(=C\c1ccccc1F)NC(=O)c1ccccc1 (stereo not drawn)	–	–	–	–	–	·
O=C(C[n+]1ccc(Cc2ccccc2)cc1)Nc1ccc([N+](=O)[O-])cc1Cl	–	–	–	–	56	–
Cc1ccc(Oc2ccc(OCC(=O)NC(CC(C)C)C(=O)O)cc2)cc1 (stereo not drawn)	–	–	–	–	–	·
C=CCn1c(N)c(-c2nc3ccccc3n2C)sc1=S	–	–	–	–	44	–
COc1cccc(-c2nc(-c3ccc4c(c3)-c3ccccc3S4(=O)=O)c(-c3ccccc3)[nH]2)c1OC	–	–	–	–	–	·
COC(=O)N/N=C\c1cccc(OC(=O)c2cccs2)c1	–	–	–	–	–	·
O=C(CSc1nc2ccccc2s1)N1CCOCC1	–	–	–	–	–	·
Cc1ccc(Nc2nc(-c3cccnc3)nc3ccccc23)cc1	–	–	–	–	–	·
Cc1nc(N2CCOCC2)nc(OCCN2CCOCC2)c1[N+](=O)[O-]	–	–	–	–	–	·
Cc1ccc(S(=O)(=O)Nc2ccc3c(c2)C(=O)N([C@H](C)CO)C[C@H](C)[C@@H](CN(C)C(=O)Nc2ccc(C(F)(F)F)cc2)O3)cc1	·	·	·	·	45.4	–
CC(C)C[C@@H]1CN=C(N)N1C[C@@H]1CCCN1C[C@H](C)N1C[C@@H](Cc2ccccc2)N(CCc2ccc(Cl)c(Cl)c2)C1=N	·	·	·	·	45	–
Cc1ccc(C)c(S(=O)(=O)N2CCCC2CNC(=O)C(=O)NCc2ccccc2C)c1 (stereo not drawn)	–	–	–	–	–	·
Nc1nc(N)nc(-c2cccc(Cl)c2)n1	–	–	–	·	–	·
CCCn1cnc2cc(NCc3ccc(Br)cc3)ccc21	–	–	–	–	49.1	46.0
O=C(CCN1CCCCCC1)Nc1ccc2c(c1)OCCO2	–	–	–	–	44.9	–
SMILES	PME-1 primary	LYPLA2 inh	LYPLA1 inh	Fam108B counter	PREPL inh	PREPL inh cf
O=C(CNC(=O)c1ccco1)NCC(c1ccco1)N1CCCCC1 (stereo not drawn)	–	–	–	·	73.2	–
O=C(Nc1ccc(N2CCN(C(=O)c3ccco3)CC2)cc1)c1ccccc1F	–	–	–	–	–	·
C[C@H](CO)N1C[C@H](C)[C@@H](CN(C)C(=O)Nc2ccc(C(F)(F)F)cc2)Oc2ccc(NS(=O)(=O)c3cn(C)cn3)cc2C1=O	·	·	·	·	47.2	–
Cc1ccc(Cl)cc1NC(=O)C[n+]1ccc(Cc2ccc([N+](=O)[O-])cc2)cc1	–	–	–	–	67	–
CC(NC(=O)c1ccccc1)C(=O)N/N=C/c1ccc(O)cc1 (stereo not drawn)	–	–	–	–	–	·
Cc1ccc2c(CC(=O)Nc3ccc(N4CCN(C)CC4)cc3C)coc2c1	–	–	–	–	60.8	59.8
CN1CCN(C(=O)C2=C[C@H](c3ccc(C(F)(F)F)cc3)C[C@H](OCCCCO)O2)CC1	–	–	–	–	–	·
CC1CCCN(Cc2c(O)ccc3c(=O)c(-c4nc5ccccc5s4)c(N)oc23)C1 (stereo not drawn)	–	–	–	–	65	62
CCc1ccccc1N1C(=O)C(Cl)=C(N2CCOCC2)C1=O	–	–	–	–	–	·
O=C(COc1ccccc1[N+](=O)[O-])N/N=C/c1ccc(O)c([N+](=O)[O-])c1	–	–	–	–	–	·
O=C(c1cccc(F)c1)N1CCN(c2cccc(Cl)c2)CC1	–	–	–	–	–	·
Nc1nc2ccccc2n1/N=C/c1ccc2c(c1)OCO2	–	–	–	–	–	·
Fc1ccc(N2CCN(c3cnc4ccccc4n3)CC2)cc1	–	–	–	–	45	–
C#CCOCCOCCOCCNc1nc(N2CCN(C(=O)CCCCCCCCCCNC(=O)[C@H]([C@@H](C)CC)n3cc(CCCCN=C(N)N)nn3)CC2)nc(N2CCN(C(=O)CCCCCCCCCCNC(=O)[C@H](CCCCN)n3cc(C)nn3)CC2)n1	–	–	–	–	45	55
CC#C[C@]1(O)CC[C@H]2[C@@H]3CCC4=CC(=O)CCC4=C3[C@@H](c3ccc(N(C)C)cc3)C[C@@]21C	–	–	–	–	49.9	46.5
CCOC(=O)CCCCCC(=O)Nc1ccc2c(c1)C(=O)N([C@H](C)CO)C[C@@H](C)[C@H](CN(C)S(=O)(=O)c1cn(C)cn1)O2	·	·	·	·	–	·
N#Cc1c(N)nc2c3c(sc(=N)c2c1N)NC(=O)CC3c1ccccc1 (stereo not drawn)	29.2	–	–	–	50.4	–
C#CCOCCOCCOCCNc1nc(N2CCN(C(=O)CCCCCCCCCCNC(=O)[C@H]([C@@H](C)CC)n3cc(CCCCN=C(N)N)nn3)CC2)nc(N2CCN(C(=O)CCCCCCCCCCNC(=O)[C@H](CO)n3cc(CCCCCN)nn3)CC2)n1	–	–	–	–	54	56
O=C1NN(c2ccccc2)C(=O)/C1=C\c1cccc(OC(=O)c2cccs2)c1	–	–	–	–	57.0	–
CCCNC(=S)N1CCC(NC(=O)c2ccc(C)cc2)CC1	–	–	–	–	–	·
O=C1/C(=C/c2cccs2)SC(=S)N1NS(=O)(=O)c1ccccc1	–	–	–	–	–	·
COc1ccc(-c2[nH]nc3c2C(c2ccsc2)C(C#N)=C(N)O3)cc1 (stereo not drawn)	–	–	–	–	89	–
Cc1cc(C)n2nc(/C(C#N)=C/c3ccccn3)c(C#N)c2n1	–	–	–	–	65	–
CC1CCN(Cc2c(O)ccc3c(=O)c(-c4nc5ccccc5s4)c(N)oc23)CC1	–	–	–	–	44	–
COc1ccccc1CNS(=O)(=O)c1cc(-c2cc(C)no2)ccc1C(C)C	–	–	–	–	–	·
C[C@H](CO)N1C[C@H](C)[C@@H](CN(C)C(=O)Nc2ccc(C(F)(F)F)cc2)Oc2ccc(NS(=O)(=O)c3ccccc3)cc2C1=O	·	·	·	·	45.6	44.9
Cc1ccc(C)c(NC(=O)CSc2nc3ccc(N4C(=O)c5ccccc5C4=O)cc3s2)c1	–	–	–	–	–	·
